From the supplement of paper PMC11732987, “Enantioselective OTUD7B fragment discovery through chemoproteomics screening and high-throughput optimisation” (Communications Chemistry, 2025)

Tests used:
Assay in all cases: log2 ratio of Biotin-Ahx-Ub-VS probe labelling (fragment/DMSO); higher = less target engagement (more negative = stronger competition), active = hit call of the paper (q ≤ 0.05, log2 ratio ≤ -1)
Settings in all cases: compound concentration: 200 uM; treatment time: 3 h
OTUD6B = target: T1, OTUD6B (UniProt Q8N6M0)
T1 sequence (whole entry): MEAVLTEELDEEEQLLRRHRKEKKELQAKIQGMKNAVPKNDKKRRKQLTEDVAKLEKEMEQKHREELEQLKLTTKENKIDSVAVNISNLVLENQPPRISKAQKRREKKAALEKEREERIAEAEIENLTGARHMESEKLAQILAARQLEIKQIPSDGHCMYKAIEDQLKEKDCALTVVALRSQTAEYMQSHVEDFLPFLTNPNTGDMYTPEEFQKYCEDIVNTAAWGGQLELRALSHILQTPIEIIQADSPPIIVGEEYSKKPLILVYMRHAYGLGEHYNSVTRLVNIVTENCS
Summary of the method: (§1)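 Fragment (200 µM) or vehicle was incubated for 3 h with triplicate HEK293T lysate samples of 495 µg, which were then treated with Biotin-Ahx-Ub-VS at 0.5 µM final for 1 h. Labelled DUBs were enriched on NeutrAvidin, digested with LysC and trypsin, and analysed by diaPASEF LC-MS/MS. Values are average log2 fragment/vehicle ratios from an unpaired t-test on global-median-normalised Spectronaut label-free quantities, using proteins with ≥2 unique peptides.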

OTUD7B = target: T2, OTUD7B (UniProt Q6GQQ9)
T2 sequence (whole entry): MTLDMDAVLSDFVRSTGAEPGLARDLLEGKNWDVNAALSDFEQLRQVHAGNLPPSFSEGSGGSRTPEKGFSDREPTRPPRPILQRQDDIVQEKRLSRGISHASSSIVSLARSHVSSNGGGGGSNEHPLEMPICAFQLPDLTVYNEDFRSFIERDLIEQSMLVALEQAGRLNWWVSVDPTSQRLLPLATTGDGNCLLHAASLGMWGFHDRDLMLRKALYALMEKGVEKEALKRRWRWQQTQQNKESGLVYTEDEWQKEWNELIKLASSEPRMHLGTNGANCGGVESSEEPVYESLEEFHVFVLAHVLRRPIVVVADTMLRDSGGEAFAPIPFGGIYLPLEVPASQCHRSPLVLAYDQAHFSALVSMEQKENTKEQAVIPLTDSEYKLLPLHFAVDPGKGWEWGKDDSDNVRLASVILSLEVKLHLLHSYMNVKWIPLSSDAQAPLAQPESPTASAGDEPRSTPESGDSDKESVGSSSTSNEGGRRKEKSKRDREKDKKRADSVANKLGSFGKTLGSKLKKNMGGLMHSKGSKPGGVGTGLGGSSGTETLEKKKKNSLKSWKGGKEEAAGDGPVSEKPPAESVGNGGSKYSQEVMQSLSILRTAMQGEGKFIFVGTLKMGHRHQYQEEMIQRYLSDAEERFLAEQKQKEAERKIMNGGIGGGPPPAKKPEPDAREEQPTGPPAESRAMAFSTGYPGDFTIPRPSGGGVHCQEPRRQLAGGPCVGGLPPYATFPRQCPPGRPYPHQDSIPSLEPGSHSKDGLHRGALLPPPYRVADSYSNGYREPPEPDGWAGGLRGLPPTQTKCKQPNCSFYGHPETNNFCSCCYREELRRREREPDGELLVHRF
Summary of the method: as §1

PRPF8 = PRPF8 (UniProt Q6P2Q9)
Summary of the method: as §1

PSMD7 = target: T3, PSMD7 (UniProt P51665)
T3 sequence (whole entry): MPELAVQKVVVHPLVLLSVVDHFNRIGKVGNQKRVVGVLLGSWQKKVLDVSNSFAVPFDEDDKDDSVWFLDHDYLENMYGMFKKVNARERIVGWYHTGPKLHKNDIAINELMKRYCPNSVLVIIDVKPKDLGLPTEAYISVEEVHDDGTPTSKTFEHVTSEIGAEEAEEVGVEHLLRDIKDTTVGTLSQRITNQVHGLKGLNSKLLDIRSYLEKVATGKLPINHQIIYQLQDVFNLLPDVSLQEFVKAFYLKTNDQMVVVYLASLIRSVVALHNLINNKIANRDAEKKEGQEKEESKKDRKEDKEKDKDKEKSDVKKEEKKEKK
Summary of the method: as §1

UCHL1 = UCHL1 (UniProt P09936)
Summary of the method: as §1

UCHL3 = target: T4, UCHL3 (UniProt P15374)
T4 sequence (whole entry): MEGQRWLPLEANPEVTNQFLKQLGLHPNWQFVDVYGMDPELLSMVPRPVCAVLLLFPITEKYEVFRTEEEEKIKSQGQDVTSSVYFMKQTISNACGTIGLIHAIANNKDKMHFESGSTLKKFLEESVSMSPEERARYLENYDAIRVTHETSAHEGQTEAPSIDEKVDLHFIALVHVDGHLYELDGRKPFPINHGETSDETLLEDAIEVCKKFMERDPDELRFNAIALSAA
Summary of the method: as §1

UCHL5 = target: T5, UCHL5 (UniProt Q9Y5K5)
T5 sequence (whole entry): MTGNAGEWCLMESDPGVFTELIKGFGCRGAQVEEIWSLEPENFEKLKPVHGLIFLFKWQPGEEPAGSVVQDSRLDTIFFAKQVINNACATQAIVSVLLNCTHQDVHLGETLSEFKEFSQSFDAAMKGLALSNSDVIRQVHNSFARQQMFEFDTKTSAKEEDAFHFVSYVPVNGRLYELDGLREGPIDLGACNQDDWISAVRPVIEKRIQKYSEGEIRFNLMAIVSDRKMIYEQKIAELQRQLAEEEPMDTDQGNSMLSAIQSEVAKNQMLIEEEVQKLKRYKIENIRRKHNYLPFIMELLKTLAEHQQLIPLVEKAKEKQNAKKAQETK
Summary of the method: as §1

USP10 = USP10 (UniProt Q14694)
Summary of the method: as §1

USP15 = target: T6, USP15 (UniProt Q9Y4E8)
T6 sequence (whole entry): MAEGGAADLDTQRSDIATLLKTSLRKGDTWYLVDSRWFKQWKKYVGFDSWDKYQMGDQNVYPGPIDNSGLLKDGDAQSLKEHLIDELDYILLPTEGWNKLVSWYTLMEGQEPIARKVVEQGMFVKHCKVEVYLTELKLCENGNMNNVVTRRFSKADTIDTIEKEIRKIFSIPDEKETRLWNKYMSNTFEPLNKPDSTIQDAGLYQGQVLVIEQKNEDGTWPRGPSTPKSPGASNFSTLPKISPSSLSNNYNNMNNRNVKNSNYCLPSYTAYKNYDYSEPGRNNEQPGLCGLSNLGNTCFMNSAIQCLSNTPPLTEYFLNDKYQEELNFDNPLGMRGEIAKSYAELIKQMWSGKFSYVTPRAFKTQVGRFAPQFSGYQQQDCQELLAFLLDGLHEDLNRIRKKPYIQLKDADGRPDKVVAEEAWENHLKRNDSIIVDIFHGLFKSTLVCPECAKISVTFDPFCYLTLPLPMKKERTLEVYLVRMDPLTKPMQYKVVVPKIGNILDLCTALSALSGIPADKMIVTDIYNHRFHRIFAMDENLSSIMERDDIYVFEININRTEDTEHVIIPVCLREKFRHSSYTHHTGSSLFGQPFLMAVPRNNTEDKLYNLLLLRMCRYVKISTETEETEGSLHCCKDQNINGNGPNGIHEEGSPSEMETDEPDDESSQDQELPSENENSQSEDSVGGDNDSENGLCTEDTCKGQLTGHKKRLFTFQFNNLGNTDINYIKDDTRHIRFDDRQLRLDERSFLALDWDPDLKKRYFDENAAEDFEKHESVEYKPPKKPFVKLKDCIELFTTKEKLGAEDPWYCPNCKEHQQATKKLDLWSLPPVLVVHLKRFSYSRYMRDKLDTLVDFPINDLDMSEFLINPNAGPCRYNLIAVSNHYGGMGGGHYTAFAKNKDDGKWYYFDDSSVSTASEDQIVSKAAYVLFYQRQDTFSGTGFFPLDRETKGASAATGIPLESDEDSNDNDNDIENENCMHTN
Summary of the method: as §1

USP16 = USP16 (UniProt Q9Y5T5)
Summary of the method: as §1

Measured: log2 ratio of Biotin-Ahx-Ub-VS probe labelling

Chain of UCHL1 (P09936 whole entry, looked up): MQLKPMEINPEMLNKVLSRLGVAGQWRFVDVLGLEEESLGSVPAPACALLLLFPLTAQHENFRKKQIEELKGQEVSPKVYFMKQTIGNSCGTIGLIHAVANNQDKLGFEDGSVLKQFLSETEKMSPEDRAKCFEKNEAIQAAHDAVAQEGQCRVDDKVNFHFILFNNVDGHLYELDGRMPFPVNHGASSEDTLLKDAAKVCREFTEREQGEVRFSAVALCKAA
Chain of USP10 (Q14694 whole entry): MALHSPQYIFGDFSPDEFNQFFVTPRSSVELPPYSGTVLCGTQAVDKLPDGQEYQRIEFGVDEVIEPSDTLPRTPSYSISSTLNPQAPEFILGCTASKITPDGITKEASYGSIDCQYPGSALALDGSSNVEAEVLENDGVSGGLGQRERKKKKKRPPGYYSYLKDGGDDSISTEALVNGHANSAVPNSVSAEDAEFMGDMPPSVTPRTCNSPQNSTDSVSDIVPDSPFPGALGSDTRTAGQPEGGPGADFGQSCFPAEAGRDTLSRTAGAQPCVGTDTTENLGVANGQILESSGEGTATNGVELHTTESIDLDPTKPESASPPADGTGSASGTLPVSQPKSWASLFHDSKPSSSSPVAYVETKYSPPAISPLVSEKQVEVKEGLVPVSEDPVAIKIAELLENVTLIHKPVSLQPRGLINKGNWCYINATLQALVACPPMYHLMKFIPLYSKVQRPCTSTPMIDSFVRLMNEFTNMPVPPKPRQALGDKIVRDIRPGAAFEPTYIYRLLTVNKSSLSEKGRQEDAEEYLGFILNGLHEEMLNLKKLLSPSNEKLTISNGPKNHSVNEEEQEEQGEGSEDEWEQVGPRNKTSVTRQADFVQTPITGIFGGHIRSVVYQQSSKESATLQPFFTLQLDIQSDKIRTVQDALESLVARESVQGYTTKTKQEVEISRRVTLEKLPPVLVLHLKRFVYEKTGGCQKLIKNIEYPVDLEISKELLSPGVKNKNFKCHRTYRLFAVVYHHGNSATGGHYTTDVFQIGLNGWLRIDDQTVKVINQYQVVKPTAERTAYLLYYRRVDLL
Chain of USP16 (Q9Y5T5 whole entry, looked up): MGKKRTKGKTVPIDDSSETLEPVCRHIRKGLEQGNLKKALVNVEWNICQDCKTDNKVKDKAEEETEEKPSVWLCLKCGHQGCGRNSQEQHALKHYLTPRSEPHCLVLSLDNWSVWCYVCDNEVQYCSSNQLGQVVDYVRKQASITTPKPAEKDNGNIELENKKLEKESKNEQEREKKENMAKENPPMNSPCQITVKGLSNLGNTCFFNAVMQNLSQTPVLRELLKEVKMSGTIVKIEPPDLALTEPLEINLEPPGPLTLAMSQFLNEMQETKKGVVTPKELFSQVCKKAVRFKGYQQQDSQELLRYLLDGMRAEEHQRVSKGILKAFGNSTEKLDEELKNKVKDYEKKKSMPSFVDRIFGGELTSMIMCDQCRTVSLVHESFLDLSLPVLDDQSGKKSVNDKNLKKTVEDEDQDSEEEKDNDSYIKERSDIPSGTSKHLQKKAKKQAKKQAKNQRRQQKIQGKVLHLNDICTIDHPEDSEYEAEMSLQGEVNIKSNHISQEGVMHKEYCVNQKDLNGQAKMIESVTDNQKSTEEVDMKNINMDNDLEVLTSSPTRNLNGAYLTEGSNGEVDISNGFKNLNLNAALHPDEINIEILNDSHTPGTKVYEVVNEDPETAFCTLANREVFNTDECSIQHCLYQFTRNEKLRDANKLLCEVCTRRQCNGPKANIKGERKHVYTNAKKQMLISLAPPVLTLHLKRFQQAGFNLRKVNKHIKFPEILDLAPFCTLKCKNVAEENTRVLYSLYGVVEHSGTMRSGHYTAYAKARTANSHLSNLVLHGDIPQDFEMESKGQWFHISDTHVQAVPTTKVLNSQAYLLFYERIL

O=C(CCl)Nc1cc2c(cc1Cl)OCCO2
active: UCHL1 -1.2
inactive: OTUD6B -0.0652 | OTUD7B -0.567 | PRPF8 0.0189 | PSMD7 -0.149 | UCHL3 0.196 | UCHL5 -0.407 | USP10 -0.000247 | USP15 -0.202 | USP16 0.406
